# From PubChem BioAssay
# RORg inh: qHTS for inhibitors of ROR gamma transcriptional activity; Nuclear receptor ROR-gamma (Mus musculus), P51450; Drosophila S2 Gal4-RORgamma UAS-luciferase reporter, 20 h; Potency, µM (highest dose often 53.6 µM), actives largely listed as inhibitors; 310,000 tested, 5.4% active; AID 2551, 2010; also: nearly all actives have a fitted effect of over 60% in size
# Target sequence (P51450 whole entry, looked up, the tested form may be a part): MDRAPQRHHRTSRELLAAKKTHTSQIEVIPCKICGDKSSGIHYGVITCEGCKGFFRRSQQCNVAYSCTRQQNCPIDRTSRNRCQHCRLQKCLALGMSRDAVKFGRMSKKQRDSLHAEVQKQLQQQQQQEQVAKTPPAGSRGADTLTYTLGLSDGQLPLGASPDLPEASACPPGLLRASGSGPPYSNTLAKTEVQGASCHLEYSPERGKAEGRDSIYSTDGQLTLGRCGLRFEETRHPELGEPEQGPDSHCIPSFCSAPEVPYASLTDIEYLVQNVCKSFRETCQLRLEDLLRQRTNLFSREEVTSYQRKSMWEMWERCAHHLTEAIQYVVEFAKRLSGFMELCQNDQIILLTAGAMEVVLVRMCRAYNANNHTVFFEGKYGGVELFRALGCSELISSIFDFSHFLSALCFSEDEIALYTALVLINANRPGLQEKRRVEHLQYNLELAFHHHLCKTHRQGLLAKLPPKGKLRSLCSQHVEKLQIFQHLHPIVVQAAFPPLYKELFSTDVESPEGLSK
#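 ROR gamma transcriptional activity was tracked as Gal4-UAS luciferase output in stably transfected Drosophila Schneider cells, with compound added 1 hr before 700 uM copper sulfate induction and a 20 hr ambient-temperature incubation.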
# ELG1 repair inh: qHTS screen for small molecules that inhibit ELG1-dependent DNA repair in human embryonic kidney (HEK293T) cells expressing luciferase-tagged ELG1; Potency, µM (titrated, usually from 46.1 µM), actives largely listed as inhibitors; HEK293T ELG1-luciferase reporter, luminescence, 16 h; DNA damage induced by 5-fluorouridine; 330,000 tested, 2.3% active; also: nearly all actives have a fitted effect of over 55% in size
#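 Step one: seed 2,000 cells per well. Step two: pin-transfer compound or DMSO alongside 5-fluorouridine. Step three: incubate 16 hr, 37 °C, 5% CO2. Step four: add ONE-Glo, wait 30 min, read luminescence.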
# MCF10A rerep: A quantitative high throughput screen for small molecules that induce DNA re-replication in MCF 10a normal breast cells; MCF 10A DNA re-replication, Hoechst nuclear intensity, 48 h; Potency, µM (highest dose often 46.1 µM), actives largely listed as activators; 350,000 tested, 2.9% active; AID 624296, 2012; also: nearly all actives have a fitted effect of over 50% in size
# SW480 rereplic: A quantitative high throughput screen for small molecules that induce DNA re-replication in SW480 colon adenocarcinoma cells; 340,000 tested, 1.8% active; Potency, µM (series often up to 46.1 µM), actives largely listed as activators; SW480 DNA re-replication, Hoechst DNA content imaging, 48 h; also: nearly all actives have a fitted effect of over 55% in size
#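 Image-based read-out: total Hoechst fluorescence of nuclei (405 nm excitation, 500-530 nm emission), with hits raising the fraction of high-intensity nuclei. SW480 colon cells incubated 48 hr with compounds at 37 C.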
# VP16 counter: VP16 counterscreen qHTS for inhibitors of ROR gamma transcriptional activity; Drosophila S2 Gal4-VP16 UAS-luciferase, luminescence, 20 h; Potency, µM (top dose mostly 53.6 µM), hits mostly inhibitors; 310,000 tested, 3.5% active; AID 2546, 2010;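 also: Gal4-VP16 expression switched on by copper sulfate through the metallothionein promoter; nearly all actives have a fitted effect of over 50% in size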
# Numbers stand for hits; - = inactive; ? = inconclusive; . = not tested or not shown; [ ] = another dose, or the depositor's remark. The list is not random: actives were taken first. Their share in the collection is about 10%. Calls follow the shape of the dose curve; as a rule, active = well fitted curve in the direction sought with a large enough effect; inconclusive = small, poorly fitted or top-dose-only effect, or another doubt; inactive = no such curve, though single readings can be large; an effect the other way counts as inactive or inconclusive.
SMILES,RORg inh,ELG1 repair inh,MCF10A rerep,SW480 rereplic,VP16 counter
CCCCC1(CC(=O)OCC)C(=O)N(c2ccccc2)N(c2ccccc2)C1=O,-,-,-,-,-
S=c1[nH]nc(CSCc2ccccc2Cl)n1-c1ccccc1,1µM,-,-,-,6.3µM
CCOc1ccc(-c2nc(-c3cccnc3)no2)cc1,?,?,-,-,?
O=C1CSC(c2cn(-c3ccccc3)nc2-c2cc3ccccc3oc2=O)N1Cc1ccccc1 (stereo not given),-,20.6µM,?,-[9.22 µM],-
Cc1nn(-c2ccccc2)c(C)c1C(=O)N1CCN(S(=O)(=O)c2ccccc2)CC1,.,-,-,-,.
CN(C(=O)COC(=O)C(C)(C)Oc1ccc(Cl)cc1)c1c(N)n(Cc2ccccc2)c(=O)[nH]c1=O,.,-,-,-,.
CC(C)c1nc2sc3c(SCC(=O)NCc4ccco4)ncnc3c2c2c1CCC2,-,-,15µM,-,-
CCCCN=c1scc(-c2ccc3c(c2)NC(=O)CO3)n1N=C1CCCC1,-,23µM,?,-,-
NC(=S)N/N=C/c1ccc2cccc(OCc3ccccc3)c2n1,7.1µM,-,?,-,?
CCC(=O)NC(=S)Nc1ccc(-c2nc3ccc(C)cc3s2)cc1,1.12µM,?,-,-,0.891µM
CSc1ccc(Cl)c(C(=O)Nc2cc(S(=O)(=O)N3CCOCC3)ccc2N2CCOCC2)c1,.,18µM,-,-,.
NC(=O)c1cccc(-c2cnc(N)c(C(=O)c3cccnc3)n2)c1,.,.,?,-,.
CCOc1ccc2oc(C(=O)N(Cc3nnc(-c4ccccc4Cl)o3)C3CC3)c(C)c2c1,.,9.2µM,-,-,.
COCCNC(=O)c1cccc(OC2CCN(Cc3ccccc3OCCO)CC2)c1,-,-,-,-,-
CCOC(=O)N1CCN(C(=O)c2ccc(Cn3c(=S)[nH]c4cc5c(cc4c3=O)OCO5)cc2)CC1,-,23µM,-,-,?
C=COC(=O)NC1CCc2cc(OC)c(OC)c(OC)c2-c2ccc(SC)c(=O)cc21 (stereo not given),.,.,-,?,.
Cc1ccc(C(=O)N/N=C\c2ccc(-c3ccc([N+](=O)[O-])cc3)o2)cn1,?,-,-,-,-
COc1cccc2sc(Nc3nnc(-c4ccccc4Cl)o3)nc12,2µM,?,?,2.6µM,2.5µM
CCC(C)c1ccccc1NC(=O)C(C)OC(=O)c1ccco1 (stereo not given),.,-,-,-,.
CCOCCOC(=O)c1[nH]c2c(c1C)C(=O)CC(c1ccc(OC)c(OC)c1)C2 (stereo not given),-,?,-,-,-
Oc1ccc(CN2CCc3ccccc3C2)c2cccnc12,1µM,.,2.3µM,?,?
CCOc1ccc(NC(=O)CN(C)C(=O)c2cn(-c3ccc(F)cc3)nc2-c2cccc(OC)c2)cc1OCC,.,9.2µM,?,-,.
COc1ccc(CC(=O)N/N=C(\C)c2cccnc2)cc1,-,?,-,-,-
COc1ccc(CNC(=S)Nc2ccccc2F)cc1,?,-,-,-,18µM
CN(C)C(CNc1ncnc2ccccc12)c1c(F)cccc1Cl (stereo not given),-,-,-,-,-
SMILES,RORg inh,ELG1 repair inh,MCF10A rerep,SW480 rereplic,VP16 counter
O=C(Nc1nccs1)c1cc(Cl)ccc1[N+](=O)[O-],13µM,-,-,.,?
COc1ccccc1NC(=O)/C=C\c1ccco1,-,?,-,-,?
O=C(Nc1cccc(Cl)c1)N(CCN1CCOCC1)Cc1cccc(Cl)c1,-,?,?,?,-
COc1ccc(NC(=O)C2CCN(C(=O)Cc3ccccc3)CC2)c(OC)c1,-,-,-,-,-
O=C(CNCc1ccc(Cl)cc1)Nc1cc(S(=O)(=O)N2CCCC2)ccc1Cl,.,.,-,-,.
COC(=O)N/N=C1\CCCc2ccccc21,-,-,-,-,-
CCc1oc2ccccc2c1C(=O)c1cc(Br)c(O)c(Br)c1,-,-,7.3µM,-,-
Cc1[nH]nc2nc(SCC(=O)NC3CCCCC3)n(-c3ccc(Br)cc3)c(=N)c12,?,?,12µM,?,?
Cc1ccc(/C=C2/C(=O)C3(C)CCC2C3(C)C)cc1 (stereo not given),-,.,?,-,-
CC1(C)Cc2nc3sc4c(SCC(=O)NCc5ccco5)ncnc4c3cc2CO1,?,?,3.3µM,3.3µM,-
Cc1cccc2sc(NNC(=O)C3COc4ccccc4O3)nc12 (stereo not given),6.3µM,-,-,-,11µM
S=c1nc(COc2ccccc2)[nH]c2ccccc12,1.6µM,?,-,-,18µM
CCOC(=S)SCC(=O)Nc1nc(C)c(C)s1,13µM,-,18µM,-,?
COc1ccc(O)c(/C=N/Nc2nc3ccccc3[nH]2)c1,?,?,-,-,?
COc1ccc(-c2n[nH]c(C)c2-c2ccc(Cl)cc2)c(O)c1OC,7.1µM,12µM,18µM,-,7.1µM
COC(=O)c1ccc(COc2ccc(/C=N/NC(N)=S)cc2)o1,11µM,15µM,?,-,?
Cc1cc(C)nc(NN=C(c2ccccc2)c2ccccc2)n1,7.94µM,?,?,10.3µM,?
CCS(=O)(=O)c1ccc(O)c(NC(=O)Nc2ccc(C(C)(C)C)cc2)c1,-,14.6µM,-,-,-
C#CC[N+]1(CC#Cc2ccccc2)CCCC1,-,-,-,-,-
Cc1c(C(=O)NCc2ccc3c(c2)OCO3)oc2ccc(S(=O)(=O)N3CCCCC3)cc12,-,?,-,-,-
O=C(N/N=C/c1ccc(Cl)cc1)c1n[nH]c2c1CCCC2,-,?,?,?,-
O=C1CSC(c2nn(-c3ccccc3)cc2-c2cc3ccccc3oc2=O)N1Cc1ccco1 (stereo not given),-,?,-,?,-
CN(Cc1ccccc1)c1nc2c(c(=O)n(C)c(=O)n2C)n1CCCc1ccccc1,-,?,25.9µM,-,-
